In PubChem BioAssay (NCI) one finds growth inhibition data, which are given here for 40 compounds.

Compounds without any hit were thinned out: in the full panel of roughly 79,000, 15% have a hit. Active and inactive are the calls of the source. Cut-off read from the data, not from the text of the source: active = growth inhibition above about 70%; inactive = the rest.

One test can be described thus: NCI Yeast Anticancer Drug Screen. Data for the cln2 rad14 strain (AID 165).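 Note: 0% = growth equal to vehicle treated cultures.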 The settings on record: S. cerevisiae cln2 rad14 strain, at 50.0 µM, active compounds read high. Put shortly:
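Yeast strain cln2 rad14, bearing defects in cell cycle control and DNA repair, serves as the test system; values reflect growth inhibition compared with vehicle.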
On to `CC(C)(C)C1CCC(O)(CSc2ccccc2)CC1` (stereo not given), for which the growth inhibition is -1.75% (inactive).
As for `Cc1cc(C)c(C(=O)CC(C)C)c(C)c1`, the growth inhibition is 24.6% (inactive).
On the same count and under the same terms, the figure for `CCc1ccc(/C(C#N)=C/c2ccccc2Cl)cc1` is 10.2% (inactive); for `CN(C)CCN1CCc2c([nH]c3ccccc23)C1c1cccnc1` (stereo not given) it is 6.25% (inactive); for `CNc1ncnc2c1c(C(N)=S)cn2C1OC(CO)C(O)C1O` (stereo not given) it is 2.2% (inactive).
With `CC(=O)Nc1ccc(N(C)C)cc1Cl`, the growth inhibition was -17.1% (inactive).
Regarding `O=C(Nc1ccccc1)c1ccc(I)cc1`, the growth inhibition is -7.35% (inactive).
As to `CCCCCCCCCC(=O)N/N=C\c1cccc2ccccc12`, the growth inhibition was -14.1% (inactive).
For `O=C(O)c1cc(O)c(C(=O)O)cc1O`, the growth inhibition was -15.2% (inactive).
The same measure, in the same setting: the figure for `COc1ccc2[nH]c(C(F)(F)F)cc(=O)c2c1` is -7.95% (inactive); for `CCCCN=Cc1ccc(Cl)cc1` it is 6.5% (inactive).
Still for that read-out and setting: the figure for `O=C1c2ccccc2C(=O)N1C/C(Cl)=C/Cl` is -3.65% (inactive).
On the same count and under the same terms, as for `CCCCCCCCCCCCCCCCN=C1C=Cc2ccccc2C1=NCCCCCCCCCCCCCCCC`, the figure is 11.6% (inactive).
For the compound `CC(=O)OC1=C(C)C2=C3OC(=O)C(C)=C3CC[C@@]2(C)CC1`, the growth inhibition was 19.4% (inactive).
Take `O=C(CCC(=O)OCC1CCCO1)OCC1CCCO1` (stereo not given): the growth inhibition is 4.9% (inactive).
In the case of `C=CCCCC(C#N)c1ccc2c(c1)OCO2` (stereo not given), the growth inhibition is -82% (inactive).
On the same count and under the same terms, as for `CCCCOc1cc(C(=O)O)ccc1[N+](=O)[O-]`, the figure is -5.75% (inactive).
In the case of `CSC(=Nc1ccc([N+](=O)[O-])cc1C#N)NC(=O)c1ccccc1`, the growth inhibition is -15.1% (inactive).
Same read-out and setting: the figure for `Cc1ccc2[nH]c(=O)cc(C)c2c1` is 20.2% (inactive).
On to `COc1ccc(C(O)(CCN2CCOCC2)c2ccc3c(c2)OCO3)cc1` (stereo not given), for which the growth inhibition is -47.4% (inactive).
Take `CCN(CC)c1ccc(N=C2C=C(C(=O)Nc3ccc(C(=O)O)cc3)C(=O)c3ccccc32)c(C)c1`: the growth inhibition is 0.9% (inactive).
Consider `NNC(=O)c1cccc2c1Oc1ccccc1S2`, for which the growth inhibition is -63.9% (inactive).
Take `O=C(NN=C1c2ccccc2-c2ccccc21)C(F)(F)F`: the growth inhibition was 31.2% (inactive).
On the same count and under the same terms, as for `O=C1CC23CC(=O)CC2(C1)c1ccccc1C3=O` (stereo not given), the figure is 6.2% (inactive); as for `CSC(=NNC(N)=O)SC`, -14.2% (inactive); as for `CC(=O)N(CCCc1ccccc1)C(C)(C)C`, -22.1% (inactive).
On to `O=C(NC1C2CC3CC(C2)CC1C3)c1cc(/C=C/c2ccccc2)[nH]c(=S)n1` (stereo not given), for which the growth inhibition was 12.2% (inactive).
Regarding `CCOC(=O)Cc1ccc2c(c1)sc1nc(-c3ccc(OC)cc3)cn12`, the growth inhibition was 32.3% (inactive).
Consider `CN(C)CCN1CC2C3CCCCC3=C3CCCCC3C2C1` (stereo not given), for which the growth inhibition is -24.4% (inactive).
As for `CNC(C)C#N` (stereo not given), the growth inhibition was -19.6% (inactive).
On to `Nc1c(Cl)cnn2nnnc12`, for which the growth inhibition was -11.9% (inactive).
Consider `CSCCNC(=O)CS(=O)(=O)c1ccc(N)cc1`, for which the growth inhibition is -13.2% (inactive).
With `N#CCCS(=O)(=O)O`, the growth inhibition is 1.95% (inactive).
Same read-out and setting: the figure for `COCCNc1ccc([N+](=O)[O-])cc1[N+](=O)[O-]` is -26.9% (inactive); for `FC(F)(F)c1cccc(N=Cc2ccc(C=Nc3cccc(C(F)(F)F)c3)cc2)c1` it is 7.6% (inactive); for `CO[C@@H]1C[C@H]2[C@@H]3CC[C@H]([C@H](C)COC(C)=O)[C@@]3(C)CC[C@@H]2[C@@]2(C)CC[C@H]3C[C@]312` it is -9.65% (inactive).
On to `CCCCC(C=O)(CC)CCC#N` (stereo not given), for which the growth inhibition is -17.9% (inactive).
Turning to `CCCCCC(=O)/C=C/Sc1n[nH]c(=O)[nH]c1=O`, the growth inhibition was 27.9% (inactive).
As for `CC(=O)c1nc2ccccc2n1CC(=O)c1ccc([N+](=O)[O-])cc1`, the growth inhibition was -8% (inactive).
The same measure, in the same setting: the figure for `CCOC(=O)C(=O)C1CC(c2ccccc2)=NNC1=O` (stereo not given) is 23.1% (inactive).

Another test is described as follows: NCI Yeast Anticancer Drug Screen. Data for the bub3 strain (AID 167). The settings on record: S. cerevisiae bub3 mutant strain, at 50.0 µM, active compounds read high. Put shortly:
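Whole-cell yeast assay. The mutant strain was incubated with compounds, and growth inhibition was determined by comparison with vehicle-treated cells.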
In the case of `CC(C)(C)C1CCC(O)(CSc2ccccc2)CC1` (stereo not given), the growth inhibition is -6.7% (inactive).
For the compound `Cc1cc(C)c(C(=O)CC(C)C)c(C)c1`, the growth inhibition is -3.45% (inactive).
Take `CCc1ccc(/C(C#N)=C/c2ccccc2Cl)cc1`: the growth inhibition was 35.2% (inactive).
In the case of `CN(C)CCN1CCc2c([nH]c3ccccc23)C1c1cccnc1` (stereo not given), the growth inhibition was -18.2% (inactive).
In the case of `CNc1ncnc2c1c(C(N)=S)cn2C1OC(CO)C(O)C1O` (stereo not given), the growth inhibition was 0.95% (inactive).
For `CC(=O)Nc1ccc(N(C)C)cc1Cl`, the growth inhibition is -1.8% (inactive).
Consider `O=C(Nc1ccccc1)c1ccc(I)cc1`, for which the growth inhibition is 3.95% (inactive).
The same measure, in the same setting: as for `CCCCCCCCCC(=O)N/N=C\c1cccc2ccccc12`, the figure is 24.6% (inactive); as for `O=C(O)c1cc(O)c(C(=O)O)cc1O`, -3.25% (inactive); as for `COc1ccc2[nH]c(C(F)(F)F)cc(=O)c2c1`, 4.65% (inactive).
`CCCCN=Cc1ccc(Cl)cc1`: the growth inhibition was -19.9% (inactive).
For `O=C1c2ccccc2C(=O)N1C/C(Cl)=C/Cl`, the growth inhibition was 8.75% (inactive).
As to `CCCCCCCCCCCCCCCCN=C1C=Cc2ccccc2C1=NCCCCCCCCCCCCCCCC`, the growth inhibition is 5.95% (inactive).
In the case of `CC(=O)OC1=C(C)C2=C3OC(=O)C(C)=C3CC[C@@]2(C)CC1`, the growth inhibition is 25% (inactive).
Consider `O=C(CCC(=O)OCC1CCCO1)OCC1CCCO1` (stereo not given), for which the growth inhibition was 5.75% (inactive).
For `C=CCCCC(C#N)c1ccc2c(c1)OCO2` (stereo not given), the growth inhibition was -40.6% (inactive).
The same measure, in the same setting: as for `CCCCOc1cc(C(=O)O)ccc1[N+](=O)[O-]`, the figure is -19.2% (inactive); as for `CSC(=Nc1ccc([N+](=O)[O-])cc1C#N)NC(=O)c1ccccc1`, -16.8% (inactive); as for `Cc1ccc2[nH]c(=O)cc(C)c2c1`, 8.15% (inactive).
In the case of `COc1ccc(C(O)(CCN2CCOCC2)c2ccc3c(c2)OCO3)cc1` (stereo not given), the growth inhibition is 8.6% (inactive).
Take `CCN(CC)c1ccc(N=C2C=C(C(=O)Nc3ccc(C(=O)O)cc3)C(=O)c3ccccc32)c(C)c1`: the growth inhibition is -0.65% (inactive).
Regarding `NNC(=O)c1cccc2c1Oc1ccccc1S2`, the growth inhibition is -11.9% (inactive).
As to `O=C(NN=C1c2ccccc2-c2ccccc21)C(F)(F)F`, the growth inhibition was 6% (inactive).
Regarding `O=C1CC23CC(=O)CC2(C1)c1ccccc1C3=O` (stereo not given), the growth inhibition is 3.05% (inactive).
On to `CSC(=NNC(N)=O)SC`, for which the growth inhibition is -9.7% (inactive).
`CC(=O)N(CCCc1ccccc1)C(C)(C)C`: the growth inhibition was 2.25% (inactive).
On the same count and under the same terms, the figure for `O=C(NC1C2CC3CC(C2)CC1C3)c1cc(/C=C/c2ccccc2)[nH]c(=S)n1` (stereo not given) is -2.25% (inactive); for `CCOC(=O)Cc1ccc2c(c1)sc1nc(-c3ccc(OC)cc3)cn12` it is 31.1% (inactive).
On to `CN(C)CCN1CC2C3CCCCC3=C3CCCCC3C2C1` (stereo not given), for which the growth inhibition was 23.8% (inactive).
As to `CNC(C)C#N` (stereo not given), the growth inhibition was 0.75% (inactive).
As to `Nc1c(Cl)cnn2nnnc12`, the growth inhibition was 2.95% (inactive).
As to `CSCCNC(=O)CS(=O)(=O)c1ccc(N)cc1`, the growth inhibition is -2.35% (inactive).
For `N#CCCS(=O)(=O)O`, the growth inhibition was 15.9% (inactive).
In the case of `COCCNc1ccc([N+](=O)[O-])cc1[N+](=O)[O-]`, the growth inhibition is -8.65% (inactive).
Regarding `FC(F)(F)c1cccc(N=Cc2ccc(C=Nc3cccc(C(F)(F)F)c3)cc2)c1`, the growth inhibition is -9% (inactive).
Consider `CO[C@@H]1C[C@H]2[C@@H]3CC[C@H]([C@H](C)COC(C)=O)[C@@]3(C)CC[C@@H]2[C@@]2(C)CC[C@H]3C[C@]312`, for which the growth inhibition was -1.6% (inactive).
As to `CCCCC(C=O)(CC)CCC#N` (stereo not given), the growth inhibition was -16.1% (inactive).
Same read-out and setting: as for `CCCCCC(=O)/C=C/Sc1n[nH]c(=O)[nH]c1=O`, the figure is 55% (inactive); as for `CC(=O)c1nc2ccccc2n1CC(=O)c1ccc([N+](=O)[O-])cc1`, 3.45% (inactive); as for `CCOC(=O)C(=O)C1CC(c2ccccc2)=NNC1=O` (stereo not given), 31.1% (inactive).
